Bioassay records (PubChem BioAssay)
Rows were chosen to be rich in hits. Some 2.1% of all compounds tested hit in one or more screens of this group.
aSyn UTR inh – MLPCN primary screen, SNCA 5' untranslated region; alpha-synuclein 5'UTR reporter, inhibitor activity; AID 1813; inhibition, % (tested at 7.5 µM); actives 0.82% (n = 300,000); in the data active = inhibition above about 60%; inconclusive = no clear call, values can overlap the other calls;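 also: H4 neuroglioblastoma cells stably carrying SNCA 5'UTR luciferase fusion; 0% = DMSO wells and 100% = positive control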
IEC-6 tox – counter-screen for KLF5 inhibitors: cytotoxicity in IEC-6 cells; IEC-6 cytotoxicity, luminescence viability; inhibition, % at 5 µM; actives 0.78% (n = 290,000); in the data active = inhibition above about 22%;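 also: 0% = plate median of test compound wells and 100% = cytotoxic reference compound wells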
BaF3 parental – parental Ba/F3 viability inhibition as JAK2V617F counter-screen; CellTiter-Glo ATP luminescence; inhibition, % at 5.6 µM; actives 1.1% (n = 220,000); AID 1486;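 active = inhibition above a per-campaign cutoff, the mean inhibition of all tested compounds plus 3 SD, cut at about 27% in these data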;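 also: 0% = DMSO wells and 100% = JAK Inhibitor I control wells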
APP 5UTR inh – APP translation inhibition; SH-SY5Y APP 5'UTR-luciferase reporter, luminescence; actives 0.82% (n = 190,000); inhibition, % at 2 µM;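 active = inhibition above a set limit, derived from the sample mean plus 3 SD, cut at about 45% in these data; inconclusive = one replicate passes the limit while the other fails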
Ba/F3 V617F tox – reduce viability of Ba/F3 cells dependent on JAK2V617F. Ba/F3 EpoR-JAK2V617F viability, ATP luminescence. inhibition, % at 5.6 µM. actives 1.1% (n = 220,000). AID 1446;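 active = inhibition above the campaign mean plus 3 SD over all tested compounds, cut at about 24% in these data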;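 also: cytokine-independent growth of Ba/F3 cells driven by EpoR plus mutant JAK2; 0% = DMSO-treated cells and 100% = JAK inhibitor I control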
KLF5 inhibitor – suppresses KLF5 promoter-driven expression; DLD-1 KLF5 promoter-luciferase reporter, luminescence; inhibition, % at 5 µM; actives 0.23% (n = 290,000);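 active = inhibition above a per-plate limit of that plate's mean compound inhibition plus 3 SD, cut at about 60% in these data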;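 also: 0% = DMSO wells and 100% = LY294002 at 200 µM; higher means less KLF5 promoter-driven luciferase light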
BaF3 tox 2 – counter-screen for JAK2V617F inhibitors: parental Ba/F3 viability inhibitors | AID 1520 | actives 31% (n = 580) | CellTiter-Glo luminescence; cells kept alive by added IL-3 | shares compounds with Ba/F3 V617F tox | inhibition, % at 5.6 µM;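 active = cell growth inhibition above the hit limit set in the earlier mutant JAK2 cell screen, cut at about 27% in these data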;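 also: plate controls were DMSO-treated cells for no effect and JAK Inhibitor I control wells for full effect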
JAK2V617F conf – confirmation: loss of viability in JAK2V617F-dependent Ba/F3 cells. actives 66% (n = 580). Ba/F3 EpoR-JAK2V617F viability, CellTiter-Glo luminescence. shares compounds with Ba/F3 V617F tox. inhibition, % at 5.6 µM;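 active = mean inhibition above the hit cutoff derived in the earlier primary screen, cut at about 25% in these data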;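 also: 0% = DMSO-treated cells and 100% = JAK inhibitor I control wells; higher means lower luminescence from reduced cell ATP and viability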
Numbers without * were called inactive; ? = inconclusive; . = no result given.

SMILES	aSyn UTR inh	IEC-6 tox	BaF3 parental	APP 5UTR inh	Ba/F3 V617F tox	KLF5 inhibitor	BaF3 tox 2	JAK2V617F conf
CCCCn1c(=N)n(CC(=O)c2ccc(Br)s2)c2ccccc21	-13.0	-1.4	-3.8	.	71.3*	9.8	6.2	60.5*
COc1ccc(/C=N/NC(=O)c2ccccc2F)cc1CN1CCN(c2ccc(F)cc2)CC1	.	1.1	8.7	-1.7	2.8	-11.8	.	.
CCN(CC)S(=O)(=O)c1ccc(N2CCOCC2)c(NC(=O)c2cccc3ccccc23)c1	0.9	0.2	1.6	-4.8	-1.4	-6.1	.	.
CCOc1ccc(CCNC(=O)Cn2ccc3ccccc3c2=O)cc1OCC	17.9	4.0	0.7	-10.4	100.7*	-3.0	-1.5	4.8
CCN(CC)c1ccc(/C=N/Nc2nc3ccccc3[nH]2)cc1	-25.5	41.1*	-2.0	11.6	49.8*	-52.2	4.8	64.3*
CC(=O)n1cc(N(C(=O)CCl)c2ccc([N+](=O)[O-])cc2)c2ccccc21	37.4	-1.0	19.6	.	63.0*	-13.6	46.2*	100.0*
Clc1ccc(-c2nnc(NC3=NCCCCC3)o2)cc1	75.1*	4.1	13.6	-151.7	11.7	-43.6	.	.
CN1/C(=C\C(=O)c2cncc(Br)c2)C(C)(C)c2ccccc21	0.9	-2.3	70.4*	-0.9	61.9*	-32.1	.	.
NC(=O)c1ccccc1NC(=S)NC(=O)CCc1ccccc1	11.4	60.3*	7.2	70.8*	46.6*	68.1*	18.2	91.1*
Nn1c(-c2ccc(F)cc2)nc2ccccc2c1=O	6.2	8.2	.	.	.	-13.5	.	.
COCCCN=C1NN=C(c2cc(C)n(-c3ccccc3F)c2C)CS1	-20.8	-1.0	3.9	-186.8	-0.4	-63.5	.	.
O=c1[nH]c2ccccc2n1C1CCCCC1	7.5	4.8	1.4	64.1*	-1.7	4.0	.	.
Cc1cc(-c2nnc(CCC(=O)NC(Cc3ccccc3)c3ccccc3)o2)no1 (stereo unspecified)	5.3	-1.9	4.0	-20.1	-0.6	-35.0	.	.
Cc1cccc(CSC(Nc2ccc(F)cc2)=C(C#N)C#N)c1	32.1	13.3	7.0	47.7*	0.4	-3.8	.	.
CCC(C)NC(=S)Nc1ccccc1 (stereo unspecified)	18.3	-0.1	-2.4	.	2.2	-16.0	.	.
CCOc1ccccc1N(C)C(=O)CCS(=O)(=O)c1ccc2c(c1)NC(=O)CO2	-20.2	3.4	.	.	.	-30.9	.	.
O=C(c1ccco1)N1CCCC(c2nc3c(nnn3Cc3c(Cl)cccc3Cl)c(=O)[nH]2)C1 (stereo unspecified)	16.5	0.6	.	.	.	7.5	.	.
Cc1ccc(N/C(=C\C(=O)c2ccccc2)C(=O)O)cc1	-157.5	12.8	8.7	-60.0	40.2*	-12.1	-2.5	-1.5
COc1cc([C@@H]2c3cc4c(cc3[C@@H](O[C@@H]3O[C@@H]5CO[C@@H](C)O[C@H]5[C@H](O)[C@H]3O)[C@H]3COC(=O)[C@H]23)OCO4)cc(OC)c1O	38.7	.	.	.	.	.	.	.
Cc1cc(C)c2nc(NNC(=O)c3ccc(S(=O)(=O)N4CCCCC4)cc3)sc2c1	45.6	0.4	6.4	13.2	1.0	6.6	.	.
CC(=O)n1cc(N(C(=O)CCl)c2ccccc2)c2ccccc21	106.3*	6.4	19.8	.	95.9*	-15.9	98.1*	99.4*
CC(=O)Nc1ccc(/C=N/Nc2nc3ccccc3[nH]2)cc1	-101.2	-1.9	-0.9	-20.0	6.0	-6.1	.	.
Cc1ccc(C)c(Cn2nnc3c(=O)[nH]c(C(=O)NCC4CCCO4)nc32)c1 (stereo unspecified)	21.4	5.5	4.4	2.0	27.5*	-15.6	-0.7	1.4
O=C(N/N=C\c1cc(Br)ccc1O)c1ccc(S(=O)(=O)N2CCCCC2)cc1	109.7*	0.3	0.3	69.1*	-3.5	-0.9	.	.
CC(=O)c1ccc(Sc2nnnn2-c2ccccc2)c([N+](=O)[O-])c1	-7.7	2.3	2.7	-37.7	44.1*	6.3	1.6	83.2*
SMILES	aSyn UTR inh	IEC-6 tox	BaF3 parental	APP 5UTR inh	Ba/F3 V617F tox	KLF5 inhibitor	BaF3 tox 2	JAK2V617F conf
Cc1ccc(CCNc2ccc3ccccc3c2)cn1	19.1	1.0	4.7	-10.1	-1.2	-29.8	.	.
C(=N\Nc1nc2ccccc2[nH]1)/c1cccc2nccnc12	67.3*	11.6	2.9	.	49.5*	26.7	51.0*	63.4*
CN1CCN(C(=S)Nc2ccc(Cl)c(Cl)c2)CC1	-0.2	-4.6	17.5	21.5	43.4*	-8.2	22.6	46.2*
CCCOC(c1ccccc1)(c1ccc(C(F)(F)F)cc1)C(Oc1nc(C)cc(C)n1)C(=O)O (stereo unspecified)	?	1.6	.	.	.	69.8*	.	.
CCc1ccc(NC(=O)c2noc3c2CCc2ccccc2-3)cc1	-95.3	2.7	24.1	-1.3	61.5*	-30.8	-3.4	-13.5
Cc1cccn2cc(COc3ccc(-c4ccccc4)cc3)nc12	-54.1	-12.0	25.1	-44.0	48.0*	-40.6	42.6*	43.2*
Cn1c(SCC(=O)Nc2nccs2)nnc1-c1ccccn1	-12.7	1.8	.	.	.	-38.1	.	.
Cc1cccc(C(=O)C2CCN(S(=O)(=O)c3cccc(C(=O)O)c3)CC2)c1	-2.9	-10.6	.	.	.	-24.8	.	.
C[C@@H]1CC[C@@]2(O[C@@H](CCO)C[C@H](O)[C@H]2O)O1	11.9	.	.	.	.	.	.	.
Cn1c(=O)c2sccc2n(Cc2cccc(Br)c2)c1=O	16.0	6.3	.	.	.	-37.4	.	.
COc1ccc(OCC(O)CNC(C)c2ccccc2)cc1 (stereo unspecified)	13.5	6.9	.	.	.	-11.9	.	.
CC(=O)Nc1ccc(NC(=O)CSCc2ccccc2Cl)cc1	-46.3	.	.	.	.	.	.	.
CCN(CC)S(=O)(=O)c1cccc(C(=O)N[C@H](C(=O)Nc2nc3ccc(F)cc3s2)C(C)C)c1	-82.8	8.4	0.6	-17.0	66.0*	-5.2	-0.7	13.5
Cc1ccc(C(=O)NC2CCN(S(=O)(=O)c3ccccc3)CC2)cc1	32.1	-6.7	4.0	-10.8	-3.2	-4.0	.	.
COc1cc(C(=O)N/N=C/c2cn(Cc3cccc(F)c3)c3ccccc23)ccc1O	62.1*	1.7	.	.	.	-12.7	.	.
COc1ccc(S(=O)(=O)NC(C)C(=O)NCc2ccc3c(c2)OCO3)cc1OC (stereo unspecified)	-4.6	9.4	.	.	.	-3.8	.	.
Cc1ccc(S(=O)(=O)Nc2cccc3ncccc23)cc1	21.2	1.7	1.7	.	0.7	-42.7	.	.
COCCn1c(SCC(=O)NC2CCCCC2)nnc1-c1ccncc1	-6.4	2.9	.	.	.	-28.5	.	.
COCCCN=C1NN=C(c2cc(C)n(Cc3ccco3)c2C)CS1	93.7*	-0.9	-0.3	94.3*	79.0*	-3.7	78.0*	96.9*
O=C(Nc1cccc(NC(=O)c2cccs2)c1)c1ccc([N+](=O)[O-])o1	-69.0	64.3*	0.4	.	39.5*	-4.6	8.2	72.0*
O=C(NCCCCCCNC(=O)OCCO)OCCO	-12.7	5.2	5.4	-10.4	83.8*	9.2	-5.1	7.1
COc1ccc(-c2oc3ncn(CCN4CCOCC4)c(=N)c3c2-c2ccc(OC)cc2)cc1	74.2*	-6.3	0.3	10.7	-6.6	2.8	.	.
